Assay outcomes (PubChem BioAssay)
Only some compounds are listed: those with a hit (about 0.71% of all), similar ones and a draw of the others.
CBFb-RUNX1 inh = qHTS Assay for Compounds Blocking the Interaction Between CBF-beta and RUNX1 for the Treatment of Acute Myeloid Leukemia. AID 1477, 2009. 230,000 tested, under 10 active. Runt-related transcription factor 1 (Homo sapiens) + Core-binding factor subunit beta …. Potency, µM (titrated, usually from 59.8 µM), for the others: at the top dose activity, negative = inhibition, usual class: inhibitors. AlphaScreen CBFb-His/RUNX1-biotin binding, biochemical; note: % of control where 0% means no effect
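Bead-based AlphaScreen assay; binding partners His-tagged CBF-beta and biotinylated RUNX1 at 30 nM each. Compound exposure 15 min after a 20-min protein preincubation; bead step 90 min; all steps at room temperature.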
Epigenetic derep = Quantitative High-Throughput Screen for Regulators of Epigenetic Control; Potency, µM (highest dose often 53.9 µM), inactives show top-dose GFP activation, most hits filed as activators; murine LDR cells, GFP reporter derepression, 30 h; 280,000 compounds, 0.2% hits; AID 1865, 2009; note: potency is the fitted concentration of half-maximal effect; % of control where 0% means no effect; nearly all actives have a fitted effect of over 60% in size
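Readout is the number of GFP-expressing murine LDR cells, counted by cytometry following washing. Cells were treated with compound for 30 h at 37 C; the stably integrated CMV-GFP locus is normally silent.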
TRb-SRC2 inh = qHTS for Inhibitors of the Interaction of Thyroid Hormone Receptor and Steroid Receptor Coregulator 2; Thyroid hormone receptor beta (Homo sapiens), P10828; Potency, µM (titrated, usually from 106 µM), for the others: at the highest dose activity change, negative = inhibition, hits mostly inhibitors; TRbeta-SRC2 peptide binding, fluorescence polarization; receptor liganded with 1 µM T3; 280,000 compounds, 0.065% hits;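 note: potency is the fitted concentration of half-maximal effect; plate controls were bound peptide for no effect and peptide without receptor for full effect; nearly all actives have a fitted effect of over 50% in size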
Target sequence (P10828 whole entry, looked up): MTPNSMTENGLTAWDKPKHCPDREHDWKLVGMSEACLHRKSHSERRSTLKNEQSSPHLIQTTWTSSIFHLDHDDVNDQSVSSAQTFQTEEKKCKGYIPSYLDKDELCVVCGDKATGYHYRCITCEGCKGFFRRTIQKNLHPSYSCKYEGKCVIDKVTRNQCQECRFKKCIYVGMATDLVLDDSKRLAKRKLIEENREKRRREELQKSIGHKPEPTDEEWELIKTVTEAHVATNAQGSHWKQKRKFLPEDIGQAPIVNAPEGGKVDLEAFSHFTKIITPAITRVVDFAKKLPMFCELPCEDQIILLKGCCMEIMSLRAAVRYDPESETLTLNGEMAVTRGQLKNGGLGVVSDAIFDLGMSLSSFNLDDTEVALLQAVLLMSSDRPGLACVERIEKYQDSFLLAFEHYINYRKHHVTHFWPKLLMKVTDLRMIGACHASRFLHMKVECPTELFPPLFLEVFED
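Human TRb ligand-binding domain (0.6 uM) is mixed with 20 nM Texas Red SRC2 peptide and 1 uM T3; after compound addition and 5 hr at ambient temperature, polarization is measured and normalized to unbound and bound controls.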
TexasRed fluor = Total Fluorescence Counterscreen for Inhibitors of the Interaction of Thyroid Hormone Receptor and Steroid Receptor Coregulator 2; TRb/SRC2 Texas Red total fluorescence interference; Potency, µM (series often up to 106 µM), for the others: at the highest dose fluorescence change, negative = quenching; 280,000 compounds, 0.29% hits; AID 1479, 2009; active = well fitted curve in either direction with a large enough effect; inconclusive = small, poorly fitted or top-dose-only effect; note: potency is the fitted concentration of half-maximal effect; % is set by controls: 0 for no effect and ±100 for the full control effect
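Human TRβ ligand-binding domain (0.6 uM) and Texas Red SRC2 peptide (20 nM) in Tris buffer with 1 uM T3 and 5% DMSO were incubated with pinned compound for 5 hr at ambient temperature. Total fluorescence was computed as S + 2P (555/632 nm).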
RGS12 GoLoco inh-1 = qHTS Assay for Inhibitors of RGS12 GoLoco Motif Activity (Red Fluorophore); Guanine nucleotide-binding protein G(i) subunit alpha-1 (Homo sapiens), P63096; Gai1:RGS12 GoLoco peptide FP, rhodamine, 10 min; Potency, µM (highest dose often 61.6 µM), for the others: at the highest dose activity, negative = inhibition, actives largely listed as inhibitors; 230,000 compounds, 0.44% hits; AID 880, 2007; active = well fitted inhibition curve with a large enough effect, not every such curve was filed as active; inactive = no such curve, though single readings can be large or run the other way; note: potency is the fitted concentration of half-maximal effect; % is set by controls: 0 for no effect and ±100 for the full control effect; nearly all actives have a fitted effect of over 30% in size
RGS12 GoLoco inh-2 = Confirmation qHTS Assay for Inhibitors of RGS12 GoLoco Motif Activity (Red Fluorophore). Gai1/rhodamine-RGS12 GoLoco peptide fluorescence polarization. Potency, µM (top dose mostly 57.1 µM), inactives show at the highest dose activity, negative = inhibition, most hits filed as inhibitors. AID 2390, 2010. 110 compounds, 50% hits. shares compounds with RGS12 GoLoco inh-1
* marks the source's active call; other numbers are inactive results; ? = inconclusive; nt = not tested or not shown; ! = not confirmed by another sample; [ ] = dose if it differs, or a comment. Unless noted, calls come from the whole dose curve; as a rule, active = well fitted curve in the direction sought with a large enough effect; inconclusive = small, poorly fitted or top-dose-only effect, or another doubt; inactive = no such curve, though single readings can be large; an effect the other way counts as inactive or inconclusive.

SMILES	CBFb-RUNX1 inh	Epigenetic derep	TRb-SRC2 inh	TexasRed fluor	RGS12 GoLoco inh-1	RGS12 GoLoco inh-2
COC(=O)c1cc2c(-c3ccccc3)cc3ccccn3c-2c1C(=O)OC	nt	1%	-9%	-4%	49%	nt
CC1CCC2C(=O)N3C(CCC(C)C3c3ccc(-c4ccco4)cc3)C(=O)N2C1c1ccc(-c2ccco2)cc1 (centres undefined)	?	2%[10.1 µM]	9%[11.2 µM]	-10%[11.2 µM]	nt	nt
CO/N=C(/C(=O)N[C@H]1C(=O)N2C(C(=O)O)=C(COC(C)=O)CSC12)c1csc(N)n1 (some centres undefined)	nt	0%	4%	0%	7.9µM*	3%
C=CCCCCCCCCCCCC	nt	nt	3%[201 µM]	-4%[201 µM]	nt	nt
O=S(=O)(Nc1cccc(Cl)c1)c1ccc2[nH]c3c(c2c1)CCCCCC3	nt	11%	-15%	126µM*[quencher]	nt	nt
CC1=CC2C3CC(C=C3C)C2C1 (centres undefined)	nt	nt	1%[201 µM]	-5%[201 µM]	nt	nt
Cc1ccc2nc(-c3ccc(NC(=O)COc4ccc(Br)cc4Br)cc3)sc2c1	nt	0%	-30%[53 µM]	0.32µM*[quencher]	nt	nt
NC(=O)NC1NC(=O)NC1=O (centres undefined)	13%	2%	-1%	-1%	18µM*!	?
Cc1cc(=O)n2nc(N3CCC(C(=O)NCc4ccccc4Cl)CC3)sc2n1	nt	-4%	7%	-2%	nt	nt
CCC(=O)NC1=C(Cl)C(=O)C(NC(=O)CC)=C(Cl)C1=O	7%	0%	8%	0%	1.3µM*	nt
COc1cc(/C=N/NC(=O)COc2ccccc2[N+](=O)[O-])ccc1OC(=O)c1ccco1	10%	-1%	-4%	-4%	2%	nt
O=C(Nc1cc2c(cc1C(=O)c1ccccc1Br)OCCO2)c1ccccc1	nt	-1%	-1%	-15%	nt	nt
CCOc1ccc(NC(=O)Cn2cc(C(=O)c3ccc(OCC)cc3)c(=O)c3cc4c(cc32)OCCO4)cc1	nt	20µM*	6%	-3%	nt	nt
Cn1c(SCC(=O)Nc2ccc3c(c2)oc2ccccc23)nnc1-c1ccccc1	7%	-1%	-5%	0%	3.5µM*	7.9µM*
O=C(Nc1nnc(S(=O)(=O)N2CCCC2)s1)c1ccc(F)cc1	nt	?	-1%	1%	nt	nt
CCC(=O)Nc1ccc(-c2nnc(SCC(=O)NCC3CCCO3)n2C)cc1 (centres undefined)	-5%	2%	10%	-2%	-6%	12%
O=C(NCc1ccco1)c1cccn2c(=O)c3cc4ccccc4cc3nc12	-27%	16µM*	-10%	-12%	-9%	nt
CCn1c(/C=C/N(C(C)=O)c2ccccc2)[n+](CCCS(=O)(=O)[O-])c2cc(Cl)c(Cl)cc21	2%	2%	9%	-1%	12%	nt
CCCCCCCCCCCCCCCCCCNC(=O)OCC(COP(=O)([O-])OCC[n+]1ccsc1)OC (centres undefined)	-24%	2%	8%	0%	9%	nt
CCOc1ccccc1NC(=O)Cc1coc2c(C)c(C)ccc12	nt	2%	-12%[53 µM]	35µM*[quencher]	nt	nt
COC(=O)c1ccccc1S(=O)(=O)N1CCc2nc(COc3ccccc3)c3c(c2C1)CO[C@@H](C)C3	9%[13.1 µM]	nt	-3%[11.2 µM]	-2%[11.2 µM]	5%[14.2 µM]	nt
COc1ccc(CSCC(=O)N/N=C/c2ccc(OCC(=O)N3CCCCC3)cc2)cc1	5%	-1%	-6%	-1%	3.5µM*	?
O=C(CSCc1ccccc1)N/N=C/c1ccc(OCC(=O)N2CCCCC2)cc1	0%	2%	15%	1%	-5%	6%
